# Laboratory results published in PubChem BioAssay (NCI).
# “And” between values parts separate entries of the source, which are not always exact repeats. Identical values can stand only once. This is part of a sample that, as a whole, favours compounds with a hit. Of some 79,000 tested, about 15% had one in any assay. Some structures have more than one record in an assay (separate samples or runs), and their calls can disagree. The source made the active and inactive calls. Rule as the data show it: active = growth inhibition above about 70%; inactive = the rest.
# Legend:
# [1] = NCI Yeast Anticancer Drug Screen. Data for the sgs1 mgt1 strain (AID 161);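 also: 0% = growth of cultures given vehicle only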; details: S. cerevisiae sgs1 mgt1 strain, stronger effect = higher value
# Procedure, shortened: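 Read-out: growth inhibition vs vehicle controls. Cells: mutant yeast strain deficient in DNA damage repair.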
# [2] = NCI Yeast Anticancer Drug Screen. Data for the mlh1 rad18 strain (AID 175); details: S. cerevisiae mlh1 rad18 strain growth inhibition, stronger effect = higher value
# Procedure, shortened: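 Inhibition values reflect reduced growth of mutant yeast versus vehicle-treated controls following compound exposure; the mutations affect DNA damage repair.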
# [3] = NCI Yeast Anticancer Drug Screen. Data for the mec2-1 strain (AID 157); details: S. cerevisiae mec2-1 strain, stronger effect = higher value
# Procedure, shortened: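 Each compound was tested on mec2-1 yeast, a strain altered in DNA damage repair or cell cycle control. Growth inhibition is reported relative to vehicle.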
# [4] = NCI Yeast Anticancer Drug Screen. Data for the cln2 rad14 strain (AID 165);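 also: 0% = growth equal to vehicle treated cultures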; details: S. cerevisiae cln2 rad14 strain, stronger effect = higher value
# Procedure, shortened: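 Test compounds were added to cln2 rad14 yeast cultures; inhibition of growth was then determined by comparison with vehicle treatment.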
# [5] = NCI Yeast Anticancer Drug Screen. Data for the bub3 strain (AID 167); details: S. cerevisiae bub3 mutant strain, stronger effect = higher value
# Procedure, shortened: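 Readout: yeast growth inhibition, expressed relative to vehicle-only wells. The test organism is a mutant strain from a panel with lesions in DNA repair or checkpoint genes.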
# [6] = NCI Yeast Anticancer Drug Screen. Data for the rad50 strain (AID 155);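 also: 0% = growth of vehicle-only cultures of the same strain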; details: S. cerevisiae rad50 strain growth inhibition, stronger effect = higher value
# Procedure, shortened: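 Readout: growth inhibition relative to vehicle-treated cultures. Compound exposure was carried out in a genetically defined yeast strain deficient in DNA damage repair.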
# [7] = at 5.0 µM (retest, dose inferred, filed as 0.5)
# [8] = at 50.0 µM (retest, dose inferred, filed as 5.0)
Compound,growth inhibition ([1]; at 50.0 µM),growth inhibition ([2]; at 50.0 µM),"growth inhibition [3, 7]","growth inhibition [3, 8]",growth inhibition ([3]; at 50.0 µM),"growth inhibition [1, 7]","growth inhibition [1, 8]","growth inhibition [4, 7]","growth inhibition [4, 8]",growth inhibition ([4]; at 50.0 µM),"growth inhibition [5, 7]","growth inhibition [5, 8]",growth inhibition ([5]; at 50.0 µM),"growth inhibition [2, 7]","growth inhibition [2, 8]",growth inhibition ([6]; at 50.0 µM),"growth inhibition [6, 7]","growth inhibition [6, 8]"
OCC(O)C(O)C(O)C(O)CO (configuration not stated) (tested in a mixture with another compound),0.35% (inactive) [middle of 6 runs],13.2% (inactive) [middle of 6 runs],–,–,–,–,–,–,–,–,–,–,–,–,–,–,–,–
C=C[C@]1(C)C=C2C(O)CC3C(C)(C)CCC[C@]3(CO)C2CC1 (some centres not stated),99.5% (active),99.2% (active),13% (inactive),100% (active),99.6% (active),17% (inactive),97% (active),13% (inactive),99% (active),99.3% (active),4% (inactive),99% (active),99.5% (active),26% (inactive),99% (active),–,–,–
COc1nc2nc(C(O)C(O)CO)cnc2c(=O)n1C (configuration not stated),-5.2% (inactive) [middle of 4 runs],–,–,–,-6.55% (inactive) [middle of 4 runs],–,–,–,–,–,–,–,7.15% (inactive) [middle of 4 runs],–,–,-5.55% (inactive) [middle of 4 runs],–,–
CC(C)C(N)C(=O)NC(C(=O)NC(C(=O)O)C(C)C)C(C)C (configuration not stated),3.35% (inactive) [middle of 6 runs],–,–,–,6.8% (inactive) [middle of 6 runs],–,–,–,–,–,–,–,6.2% (inactive) [middle of 6 runs],–,–,-1.6% (inactive) [middle of 6 runs],–,–
CCCCCCC(C(=O)OCC)N1C(=O)c2ccccc2S1(=O)=O (configuration not stated),30.5% (inactive),61.9% (inactive),-5% (inactive),10% (inactive),21.7% (inactive),-4% (inactive),65% (inactive),-3% (inactive),16% (inactive),12.2% (inactive),10% (inactive),55% (inactive),88.5% (active),5% (inactive),36% (inactive),–,–,–
COc1cccc2c1C(=O)c1c(O)c3c(c(O)c1C2=O)C[C@@](O)(C(=O)CO)C[C@@H]3OC1CC(N)C(O)C(C)O1 (some centres not stated),94.6% (active) and 88% (active) and 5% (inactive),92.8% (active) and 89.8% (active) and 46.3% (inactive),–,–,–,53% (inactive) and 15% (inactive) and 4% (inactive),99% (active) and 88% (active) and -2% (inactive),25% (inactive) and 5% (inactive) and -23% (inactive),98% (active) and 49% (inactive) and 1% (inactive),90.5% (active) and 11.1% (inactive) and 91.5% (active),57% (inactive) and 2% (inactive) and 22% (inactive),98% (active) and 72% (active) and 17% (inactive),93.7% (active) and 88.8% (active) and -40.1% (inactive),69% (inactive) and 44% (inactive) and -8% (inactive),98% (active) and 84% (active) and -10% (inactive),92.2% (active) and 94.8% (active) and 20.2% (inactive),91% (active) and 50% (inactive) and -5% (inactive),99% (active) and 94% (active) and 0% (inactive)
c1ccc(CSC(SCc2ccccc2)(c2ccccc2)c2ccccc2)cc1,14.8% (inactive) and 76.8% (active),–,13% (inactive),93% (active),5.7% (inactive) and 63.5% (inactive),2% (inactive),90% (active),11% (inactive),87% (active),18.2% (inactive) and 65.3% (inactive),-16% (inactive),83% (active),15.4% (inactive) and 74.8% (active),–,–,–,–,–
CCCCCCCCCCCCCC1=NCC(c2ccc3ccccc3c2)O1 (configuration not stated),-12.6% (inactive),-1.95% (inactive),–,–,–,-4% (inactive),-23% (inactive),-6% (inactive),-27% (inactive),10.3% (inactive),1% (inactive),-6% (inactive),-4.7% (inactive),-2% (inactive),-6% (inactive),-1.9% (inactive),-4% (inactive),-13% (inactive)
N=S(c1ccccc1[N+](=O)[O-])c1ccccc1[N+](=O)[O-],69.5% (inactive) and 75.5% (active),79.8% (active) and 76.3% (active),2% (inactive) and 7% (inactive),15% (inactive) and 53% (inactive),17.4% (inactive) and 22.4% (inactive),-24% (inactive) and 32% (inactive),39% (inactive) and 77% (active),8% (inactive) and 6% (inactive),9% (inactive) and 49% (inactive),25.3% (inactive) and 61.9% (inactive),-7% (inactive) and 2% (inactive),-6% (inactive) and 73% (active),36.9% (inactive) and 26.8% (inactive),-14% (inactive) and 20% (inactive),-1% (inactive) and 83% (active),–,–,–
COC1OC2COC(c3ccccc3)OC2C2OC12 (configuration not stated),–,-12.8% (inactive) [middle of 4 runs],–,–,-2.5% (inactive) [middle of 4 runs],–,–,–,–,3.15% (inactive) [middle of 4 runs],–,–,-4.2% (inactive) [middle of 4 runs],–,–,-7.7% (inactive) [middle of 4 runs],–,–
CC(O)CN1CCN(CC(C)O)CC1.[I][Pt+2][I] (configuration not stated),–,92.7% (active),-295% (inactive),11% (inactive),37.2% (inactive),–,–,2% (inactive),7% (inactive),17.9% (inactive),-1% (inactive),2% (inactive),-2% (inactive),-2% (inactive),16% (inactive),–,–,–
C#CC(C)(C)OC(=O)Nc1ccccc1,-10.1% (inactive) and 84% (active),8.4% (inactive) and 86.7% (active),–,–,–,-2% (inactive),80% (active),0% (inactive),14% (inactive),-53% (inactive) and 2.95% (inactive),-6% (inactive),79% (active),-7.8% (inactive) and 59.4% (inactive),-3% (inactive),80% (active),12.6% (inactive) and 89.2% (active),5% (inactive),86% (active)
COc1nc(NC2OC(CO)C(O)C(O)C2O)c(Cl)c(=O)n1C (configuration not stated),87.3% (active),88.9% (active),3% (inactive),0% (inactive),74.5% (active),2% (inactive),-2% (inactive),1% (inactive),3% (inactive),69.3% (inactive),-1% (inactive),-2% (inactive),71.2% (active),-1% (inactive),-3% (inactive),–,–,–
CC(=O)OCC(OC(C)=O)C(OC(C)=O)C(OC(C)=O)C(OC(C)=O)C(/C=N/Nc1ccccc1)=N/Nc1ccccc1 (configuration not stated),47.8% (inactive) and 6.1% (inactive),–,–,–,–,-12% (inactive) and -18% (inactive),50% (inactive) and 9% (inactive),23% (inactive) and 0% (inactive),86% (active) and 1% (inactive),44.4% (inactive) and 29.6% (inactive),7% (inactive) and -3% (inactive),87% (active) and -12% (inactive),86.3% (active) and 18.7% (inactive),–,–,–,–,–
NC(CSCc1ccccc1)C(=O)O (configuration not stated),–,0.9% (inactive) [middle of 4 runs],–,–,–,–,–,–,–,–,–,–,-6% (inactive) [middle of 4 runs],–,–,–,–,–
COC(=O)[C@]1(C)CCC[C@]2(C)c3ccc(C(C)C)cc3CC[C@@H]12,13.8% (inactive) and 99% (active),10.1% (inactive) and 99% (active),6% (inactive),97% (active),3.05% (inactive) and 99.1% (active),-8% (inactive),74% (active),0% (inactive),41% (inactive),-19.3% (inactive) and 99% (active),1% (inactive),43% (inactive),-31.1% (inactive) and 99.2% (active),-1% (inactive),66% (inactive),–,–,–
CC1(C)C(c2ccccc2)=Nc2ccccc21,32.5% (inactive),86.2% (active),3% (inactive),89% (active),92.6% (active),-13% (inactive),61% (inactive),-2% (inactive),62% (inactive),38% (inactive),9% (inactive),94% (active),96.7% (active),-5% (inactive),46% (inactive),–,–,–
OC1C(O)C(O)C(O)C(O)C1O (configuration not stated),–,4.3% (inactive) [middle of 5 runs],–,–,–,–,–,–,–,–,–,–,0.4% (inactive) [middle of 5 runs],–,–,–,–,–
NC1=C(Cl)C(=O)c2ccccc2C1=O,91.4% (active) and 97.8% (active),88.5% (active) and 95.5% (active),0% (inactive) and -30% (inactive),93% (active) and 98% (active),79.8% (active) and 93.6% (active),7% (inactive) and 10% (inactive),95% (active) and 97% (active),15% (inactive) and 4% (inactive),61% (inactive) and 97% (active),76.7% (active) and 78.8% (active),16% (inactive) and 7% (inactive),97% (active) and 98% (active),84.3% (active) and 95.5% (active),8% (inactive) and 7% (inactive),96% (active) and 98% (active),–,–,–
